High-throughput results: PubChem BioAssay, SRMLSC
Compounds with a hit are over-represented: about 6.3% of the library has one in this group of screens.
Fluor 339 460 – intrinsic fluorescence of library compounds, ex339/em460 – biochemical, MLSMR library, data from DPM-DC assay, artefact control, profiling panel | compound autofluorescence, ex339/em460 nm, NADH buffer; active compounds read high; 1 = no-compound wells, NADH background | fluorescence fold increase at 10 µM | 65,000 compounds, 5.5% hits | AID 709;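 active means at 10 µM, mean starting fluorescence two-fold or more over control wells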;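 further: signal is the first read of a kinetic run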
Spn PMK inh – blocks S. pneumoniae phosphomevalonate kinase; inhibition, % at 10 µM; AID 539; 65,000 compounds, 0.49% hits; purified PMK, PK/LDH-coupled NADH absorbance 340 nm;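 active means top-ranked compounds by inhibition in the single 10 µM screen, taking a fixed number of the strongest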;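 further: 0% = full reaction with DMSO carrier and 100% = background rate without enzyme reaction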
NADH coupling – inhibition of NAD/NADH coupling enzymes, library profiling | 65,000 compounds, 0.02% hits | IC50, µM (top dose mostly 10 µM), without a hit: top-dose inhibition | AID 774 | coupled PK/LDH NADH assays, four targets;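 active means single-dose screening hits from any of four coupled enzyme assays that gave an IC50 when retested across doses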;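 further: the DPM-DC format reads NADH fluorescence rather than 340 nm absorbance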
A340 absorber – compound absorbs light at 340 nm | compound absorbance at 340 nm, fold over control | fold change at 10 µM | 65,000 tested, under 10 active | AID 708;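 active means at 10 µM dose, initial 340 nm absorbance at least 2 fold that of control wells; inactive means change under 2 fold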;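 further: initial absorbance extrapolated from kinetic A340 decline of NADH oxidation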
DPM-DC inhibit – blocks S. pneumoniae diphosphomevalonate decarboxylase; purified DPM-DC, PK/LDH coupled NADH fluorescence; calls only at 10 µM; 65,000 compounds, 0.49% hits;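 active means the 320 compounds with the highest percent inhibition in the single-dose primary screen, excluding strongly autofluorescent ones, cut at about 32% in these data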;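 further: kinetic rate of NADH fluorescence loss reporting ADP formed by the decarboxylase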
MK inhibit – S. pneumoniae mevalonate kinase inhibition; AID 555; purified MK, PK/LDH-coupled NADH absorbance 340 nm; inhibition, % at 10 µM; 65,000 compounds, 0.48% hits;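 active means ranked among the strongest by inhibition in the single 10 µM screen, a fixed top-ranked set picked for dose follow-up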
* hit, by the source's call; [ ] = another dose, or the depositor's remark.

Results for O=C(c1ccccc1)c1coc2ccc(O)c(CN3CCOCC3)c12 ?
Fluor 339 460: 1; Spn PMK inh: 13; NADH coupling: 5%; A340 absorber: 0.99; DPM-DC inhibit: inactive; MK inhibit: 8

Results for O=C(NCc1ccco1)c1cc(-c2ccccc2)c(N2CCOCC2)s1 ?
Fluor 339 460: 1.1; Spn PMK inh: 13; NADH coupling: 5%; A340 absorber: 1; DPM-DC inhibit: inactive; MK inhibit: 1

Results for CC(C)=CCCC(C)N(C=O)C(C)CCC=C(C)C (configuration not stated) ?
Fluor 339 460: 1; Spn PMK inh: 0; NADH coupling: 2%; A340 absorber: 1; DPM-DC inhibit: inactive; MK inhibit: 2

How did CN(Cc1ccccc1)S(=O)(=O)c1ccc(S(=O)(=O)N2CCN(CCC#N)CC2)cc1 do in these assays?
Fluor 339 460: 1.1; Spn PMK inh: 4; NADH coupling: 2%; A340 absorber: 0.99; DPM-DC inhibit: inactive; MK inhibit: 1

What do the screens show for `Cc1ccc(C)c(S(=O)(=O)C(C#N)c2nc3ccccc3nc2N2CCCC2)c1` (configuration not stated)?
Fluor 339 460: 3.4*; Spn PMK inh: 0; NADH coupling: 3%; A340 absorber: 1; MK inhibit: 5

How did COc1ccccc1CCn1cnc2c3cc(C)ccc3n(C)c2c1=O do in these assays?
Fluor 339 460: 3.3*; Spn PMK inh: 0; NADH coupling: 8%; A340 absorber: 1; DPM-DC inhibit: inactive; MK inhibit: 4

What do the screens show for `CC1(C)Cc2c(sc3nc(SCC#N)n(C4CCCCC4)c(=O)c23)CO1`?
Fluor 339 460: 1; Spn PMK inh: 0; NADH coupling: 3%; A340 absorber: 1; DPM-DC inhibit: inactive; MK inhibit: 8

Results for Cn1c(=O)n(C)c2cc(/C=N/n3cnnc3)ccc21 ?
Fluor 339 460: 2.8*; Spn PMK inh: 11; NADH coupling: 10%; A340 absorber: 1.2; DPM-DC inhibit: inactive; MK inhibit: 5

What do the screens show for `CCn1cc(C(=O)NCc2ccco2)c(=O)c2cc(F)c(N3CCN(C(=O)c4ccco4)CC3)cc21`?
Fluor 339 460: 2.4*; Spn PMK inh: 10; NADH coupling: 4%; A340 absorber: 1; DPM-DC inhibit: active[fluoresces]; MK inhibit: 3

How did Cn1c(=O)c2nc(-c3ccccc3)oc2c2ccccc21 do in these assays?
Fluor 339 460: 5*; Spn PMK inh: 8; NADH coupling: 5%; A340 absorber: 1.1; MK inhibit: 2

How did CCCC(=O)Nc1ccc2c(c1)C(=O)N(CCC(=O)O)C2=O do in these assays?
Fluor 339 460: 3.8*; Spn PMK inh: 8; NADH coupling: 9%; A340 absorber: 1.1; MK inhibit: 10

How did CS(=O)(=O)NCCOc1ccc(S(=O)(=O)N2CCCc3ccccc32)cc1 do in these assays?
Fluor 339 460: 1.1; Spn PMK inh: 0; NADH coupling: 0%; A340 absorber: 1.1; DPM-DC inhibit: inactive; MK inhibit: 0

How did CCCn1c2c(c(O)c(C(=O)Nc3ccccc3)c1=O)CCCC2 do in these assays?
Fluor 339 460: 1.2; Spn PMK inh: 12; NADH coupling: 11%; A340 absorber: 1; DPM-DC inhibit: inactive; MK inhibit: 14

What do the screens show for `Cc1cc(N2CCN(C)CC2)nc2ccc(NC(=O)CCC(=O)NCc3ccco3)cc12`?
Fluor 339 460: 3.5*; Spn PMK inh: 6; NADH coupling: 13%; A340 absorber: 1.1; DPM-DC inhibit: inactive; MK inhibit: 7

What do the screens show for `COCCCNC(=O)c1c(N)n(-c2cccc(S(N)(=O)=O)c2)c2nc3ccccc3nc12`?
Fluor 339 460: 3*; Spn PMK inh: 6; NADH coupling: 3%; A340 absorber: 1; MK inhibit: 10

Results for CCOC(=O)c1c(-c2ccccc2)nnn1-c1nc(OCC)nc(N2CCCCC2)n1 ?
Fluor 339 460: 1; Spn PMK inh: 10; NADH coupling: 7%; A340 absorber: 0.98; DPM-DC inhibit: inactive; MK inhibit: 10

How did O=C(Nc1ccccc1C(=O)NCC1CCCO1)c1ccco1 (configuration not stated) do in these assays?
Fluor 339 460: 1; Spn PMK inh: 5; NADH coupling: 2%; A340 absorber: 1; DPM-DC inhibit: inactive; MK inhibit: 7

Results for CC(=O)c1cc2c(cc1NC(=O)CCc1ccccc1)OCO2 ?
Fluor 339 460: 2.3*; Spn PMK inh: 9; NADH coupling: 13%; A340 absorber: 1; DPM-DC inhibit: inactive; MK inhibit: 19

Results for COc1cc2c(cc1OC)-c1cc(NC3CC3)nc(=O)n1CC2 ?
Fluor 339 460: 1.7; Spn PMK inh: 10; NADH coupling: 8%; A340 absorber: 1.1; DPM-DC inhibit: inactive; MK inhibit: 10

How did COc1cc(C(=O)OCCN2CCOCC2)cc(OC)c1OC do in these assays?
Fluor 339 460: 1.1; Spn PMK inh: 0; NADH coupling: 2%; A340 absorber: 1; DPM-DC inhibit: inactive; MK inhibit: 7

Results for Cc1ccc(C(=O)NCCN(C)C)c(C)c1 ?
Fluor 339 460: 1.1; Spn PMK inh: 0; NADH coupling: 2%; A340 absorber: 1; DPM-DC inhibit: inactive; MK inhibit: 5

What do the screens show for `COc1ccc(NC(=O)C2CCC(C)(C(=O)O)C2(C)C)cc1` (configuration not stated)?
Fluor 339 460: 1.1; Spn PMK inh: 0; NADH coupling: 0%; A340 absorber: 1.1; DPM-DC inhibit: inactive; MK inhibit: 0

Results for CCOc1ccccc1Oc1coc2cc(O)ccc2c1=O ?
Fluor 339 460: 4.7*; Spn PMK inh: 16; NADH coupling: 8%; A340 absorber: 1.1; MK inhibit: 0

What do the screens show for `CNC(=O)c1cc2cc(OC)ccc2oc1=N`?
Fluor 339 460: 2.5*; Spn PMK inh: 0; NADH coupling: 4%; A340 absorber: 1.1; DPM-DC inhibit: inactive; MK inhibit: 0

How did CCC(C)c1c(O)nc(SCC(=O)c2ccccc2)[nH]c1=O (configuration not stated) do in these assays?
Fluor 339 460: 1.2; Spn PMK inh: 0; NADH coupling: 2%; A340 absorber: 1; DPM-DC inhibit: inactive; MK inhibit: 6

Results for COc1ccc(OCCCC(=O)Nc2nncs2)cc1 ?
Fluor 339 460: 1; Spn PMK inh: 0; NADH coupling: 1%; A340 absorber: 0.99; DPM-DC inhibit: inactive; MK inhibit: 1

Results for Cc1ccc2c(c1)C(N1CCCC1=O)CC(c1ccco1)N2 (configuration not stated) ?
Fluor 339 460: 2.6*; Spn PMK inh: 0; NADH coupling: 1%; A340 absorber: 1; DPM-DC inhibit: inactive; MK inhibit: 5

Results for Cc1ccc(-c2cc(-c3ccc(F)cc3)nc(N)c2C#N)o1 ?
Fluor 339 460: 3.7*; Spn PMK inh: 12; NADH coupling: 9%; A340 absorber: 1.1; MK inhibit: 5

How did CCOC(=O)CSC1=Nc2ccccc2C2=NC(CC(=O)NCc3cccs3)C(=O)N12 (configuration not stated) do in these assays?
Fluor 339 460: 1.2; Spn PMK inh: 9; NADH coupling: 3%; A340 absorber: 1; DPM-DC inhibit: inactive; MK inhibit: 6
